# In PubChem BioAssay AID1851 (National Center for Advancing Translational Sciences (NCATS), 2009):
# The campaign covered roughly 16,000 compounds. About 4,000 (25%) were called active. Not shown: some 26% with an inconclusive outcome. Not all results are given here. A number with no mark means an inactive call. Calls follow the shape of the dose curve; as a rule, active = well fitted curve in the direction sought with a large enough effect; inconclusive = small, poorly fitted or top-dose-only effect, or effect the other way; inactive = no such curve, though single readings can be large or run the other way.
# Target: Cytochrome P450 2C9 (Homo sapiens) (UniProt P11712)
# Sequence (P11712 whole entry, looked up): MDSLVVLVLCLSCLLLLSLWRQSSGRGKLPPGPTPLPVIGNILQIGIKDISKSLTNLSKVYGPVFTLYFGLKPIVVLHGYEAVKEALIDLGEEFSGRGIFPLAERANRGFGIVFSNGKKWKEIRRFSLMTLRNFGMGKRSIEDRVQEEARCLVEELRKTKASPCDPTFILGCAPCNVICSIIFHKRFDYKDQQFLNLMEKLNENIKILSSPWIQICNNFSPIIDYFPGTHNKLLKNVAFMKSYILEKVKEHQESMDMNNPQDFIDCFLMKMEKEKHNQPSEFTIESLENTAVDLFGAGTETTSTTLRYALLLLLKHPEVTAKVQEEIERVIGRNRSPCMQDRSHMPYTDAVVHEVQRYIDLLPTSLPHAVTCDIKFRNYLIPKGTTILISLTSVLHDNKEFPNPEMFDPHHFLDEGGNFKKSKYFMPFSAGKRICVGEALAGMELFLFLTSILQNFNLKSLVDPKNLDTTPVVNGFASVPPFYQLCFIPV
# Assay: Cytochrome panel assay with activity outcomes
# Details: recombinant CYP, pro-luciferin dealkylation, luminescence, p450-cyp2c9; series mostly up to 57.1 µM
# % is scaled to controls: 0 for no effect and ±100 for the full control effect.
SMILES,"activity, negative = inhibition",AC50
CC(C)c1ccc(CN(C(=O)C2COc3ccccc3O2)C2CCS(=O)(=O)C2)cc1 (configuration not stated),–,11.2 µM (active)
Cc1ccsc1/C=N/Nc1nc(Cl)c(Cl)cc1Cl,–,inactive
c1cncc(-c2cc(-n3ccnc3)ncn2)c1,12.2% [at 2.29 µM],–
Cc1ccc(N2C(=O)CSC2c2cccnc2)cc1F (configuration not stated),–,inactive
COc1cc(NS(=O)(=O)c2ccc(N)cc2)ncn1,–,inactive
CC(C)(CO)Cc1cc(C(C)(C)C)c(O)c(C(C)(C)C)c1,–,inactive
Cc1ccc(S(=O)(=O)N(CC(=O)NCCC2=CCCCC2)Cc2ccccc2F)cc1,–,7.08 µM (active)
CCOC(=O)C1=C(c2ccccc2)OC(N)=C(C#N)C1c1ccc(Cl)s1 (configuration not stated),–,inactive
CNC(=O)c1sc(SC)cc1-c1ccc(Cl)cc1,–,5.62 µM (active)
Cc1ccc(CONC(=O)/N=C/N(C)C)cc1,–,inactive
CC(C)c1cccc2cc3c(nc12)-c1cccc(=O)n1C3,–,inactive
O=C1SC(c2ccccc2)=C/C1=C\N1CCCCC1,–,11.2 µM (active)
Nc1nc(-c2cccnc2)cc(-c2cc(-c3cccnc3)nc(N)n2)n1,-11.2% [at 11.4 µM],–
CCCN=C(N)NCCC[C@H](N)C(=O)O,–,3.98 µM (active)
CC(C)COc1ccc(C(=O)Nc2scc(-c3ccc(Cl)cc3Cl)c2C(N)=O)cc1,–,1.78 µM (active)
Cc1ccc(N(CCC#N)C(=O)CSc2ccc3c(c2)OCCO3)cc1,–,5.01 µM (active)
OC[C@@H]1O[C@@H](N2CCN([C@@H]3O[C@@H](CO)[C@@H](O)[C@H](O)[C@H]3O)CC2)[C@@H](O)[C@H](O)[C@H]1O,7.18% [at 11.4 µM],–
C[C@H]1CN(S(=O)(=O)c2cccc3cnccc23)CCN1,–,inactive
Cn1c(-c2sccc2OCc2ccccc2)n[nH]c1=S,–,11.2 µM (active)
FC(F)(F)c1ccccc1-c1cc(NCc2ccccc2)ncn1,1.84% [at 2.29 µM],–
O=C(O)CCCCCn1c(SCC(=O)N2CCCC2)nc2ccsc2c1=O,–,inactive
C[C@H](O)C(=O)C1=Nc2c(nc(N)[nH]c2=O)NC1,–,inactive
COc1ccc(C(=O)N2CCC3(CC2)CN(Cc2ccc(C#N)cc2)C3)cc1,–,inactive

SMILES,"activity, negative = inhibition",AC50
CCOC(=O)N1CCN(C(=O)c2cc(-c3ccc(F)cc3)[nH]c2C)CC1,–,inactive
NC(=O)N/N=C\c1ccc([N+](=O)[O-])o1,-12.5% [at 25.6 µM],–
Cn1c(N)c(N=Nc2ccc(S(N)(=O)=O)cc2)c(=O)n(C)c1=O,5.29% [at 11.4 µM],–
CCNc1ncc2nc(CCc3ccccc3)c(=O)n(C)c2n1,–,12.6 µM (active)
CCN(Cc1ccccc1)Cc1cccc([N+](=O)[O-])c1,–,10 µM (active)
CC(C)(C)C(=O)N1CCC(O)(CS(=O)(=O)Cc2ccc(Cl)cc2)CC1,–,inactive
C/C(Cn1nc([N+](=O)[O-])cc1C)=N\NC(=O)c1ccc(O)cc1O,–,inactive
Nc1c(S(N)(=O)=O)cc(S(N)(=O)=O)cc1S(N)(=O)=O,-3.4% [at 11.4 µM],–
Cc1ccc(S(=O)(=O)N[C@H](C(=O)O)C(C)C)cc1,-4.41% [at 11.4 µM],–
COc1ccc(-n2c(=O)c(-c3cccs3)nc3cnc(N4CCN(C)CC4)nc32)cc1,–,inactive
CC1(C)CC(=O)C2=C(C1)Oc1nc3ccccc3cc1C2C(C#N)C#N (configuration not stated),–,3.55 µM (active)
c1ccc(Nc2nc(-c3cccnc3)nc3ccccc23)cc1,-0.938% [at 2.29 µM],–
CC(=O)NS(=O)(=O)c1ccc(NC(=S)NC(=O)C(C)(C)C)cc1,–,inactive
CCOC(=O)N/N=C1/C[C@@H](O)[C@@H](O)[C@@H]2[C@@H]3C(=O)N(Cc4ccccc4)C(=O)[C@H]3CC[C@@H]12,23.5% [at 11.4 µM],–
CC(=O)c1c(C(C)=O)c(C)n(NC(=O)c2ccncc2)c1C,–,1.58 µM (active)
O=C(c1ccncc1)N1CCC2(CC1)CCN(c1ncccn1)CC2,–,15.8 µM (active)
CCN(CC)CCNC(=O)c1cc(Cl)c(N)cc1OC,–,inactive
COC(=O)C(C)(C(=O)OC)c1ccc([N+](=O)[O-])cn1,–,inactive
O=C(c1cc(C(F)(F)F)cc(C(F)(F)F)c1)N1CCC2(CCN(Cc3ccccc3)CC2)CC1,–,inactive
CCC(Sc1nc(=O)cc(N)n1CCc1ccccc1)C(=O)Nc1ccccc1C#N (configuration not stated),–,2.51 µM (active)
CCn1c(-c2ccc3ncccc3c2)n[nH]c1=S,–,inactive
O=C1c2c(O)cc(O)cc2O[C@@H](c2ccc(O)c(O)c2)[C@H]1O,–,inactive
CCO[C@H]1O[C@@H]([C@H](COCc2ccccc2)OCc2ccccc2)[C@@H](OCc2ccccc2)[C@H]1O,–,10 µM (active)

SMILES,"activity, negative = inhibition",AC50
Cc1ccc(-n2ncc3c2ncn2nc(-c4ccco4)nc32)c(C)c1,–,inactive
Cn1cccc1C(=O)N1CCC2(CC1)CCN(c1ccncc1)CC2,–,inactive
COc1ncc2nc(-c3cn(C)c4ccccc34)c(=O)n(Cc3ccc(F)cc3)c2n1,–,inactive
O=C(Nc1ccc2oc(-c3ccccc3F)nc2c1)c1ccc2c(c1)OCCO2,–,8.91 µM (active)
CCCn1c(-c2ccccc2)nc2c(=O)n(C)c(=O)[nH]c21,–,12.6 µM (active)
COC(=O)N1CCC2(CC1)CN(C(c1ccccc1)c1ccccc1)C2,–,10 µM (active)
O=[N+]([O-])c1ccc(Cl)c(-c2ccc(/C=N/c3c(-c4ccco4)nc4ccccn34)o2)c1,–,inactive
c1ccc(CCNc2ccccn2)nc1,-7.63% [at 11.4 µM],–
COc1cccc(Nc2ncc3nc(-c4ccc(F)cc4)c(=O)n(C)c3n2)c1,–,inactive
O=C1CC(N2CCOCC2)C(=O)N1c1cccc(Cl)c1 (configuration not stated),–,inactive
Cc1sc(NC(=O)C2C3CCC(O3)C2C(=O)O)c(C(=O)OC(C)C)c1-c1ccc(Cl)cc1 (configuration not stated),–,14.1 µM (active)
Cc1ccc(CSc2nnc(-c3ccncc3)n2CC2CCCO2)cc1 (configuration not stated),–,15.8 µM (active)
CC(=O)Nc1nnc(SCc2ccc(F)cc2)s1,–,inactive
C[C@@H]1CC[C@@H]2C(=O)N3[C@@H](CC[C@@H](C)[C@@H]3c3ccc(-c4ccco4)cc3)C(=O)N2[C@H]1c1ccc(-c2ccco2)cc1,-27.5% [at 11.4 µM],–
C1=C(CN2CCOCC2)COc2c1cccc2OC[C@@H]1CNCCO1,–,inactive
CCOC(=O)c1c(N2C(=O)Nc3cc(Cl)c(Cl)cc3N2O)sc2c1CCCCC2,–,3.55 µM (active)
N[C@@H](Cc1ccc(O)c(O)c1)C(=O)O,–,inactive
COc1cccc(-c2cncnc2NC2CCNCC2)c1,28.5% [at 2.29 µM],–
COc1ccc(-c2noc(C3CCCN(C(=O)c4ccccc4OC)C3)n2)cc1OC (configuration not stated),–,11.2 µM (active)
NC(N)=NC(N)=Nc1cccc(Cl)c1,–,inactive
COCC(C)NCc1cccc(C)c1 (configuration not stated),–,inactive
